Several values for one entry are separate records, joined by “and”; a condition that tells them apart may be missing. Identical values can stand only once. Among all 5,500 compounds or so, about 2,000 (36%) were called active. About 18% were inconclusive and are not listed. Cut-off read from the data, not from the text of the source: active = normalized growth mostly below about 0.91 (no sharp cut-off); inconclusive = no clear call, values can overlap the other calls; inactive = mostly above about 0.92. Some of the results follow.
Test: chemical genetic growth profiling, strain panel (AID 1159580);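 note: tested at 20 µM; growth read once vehicle control cultures reached saturation at 30 °C; 1 = growth at the plate median or of vehicle wells; lower values mean less growth of the strain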
Conditions: S. cerevisiae deletion strains, growth OD

Measured: normalized growth

Cc1cc(NC(=O)C2=C(O)c3ccccc3S(=O)(=O)N2C)no1
inactive: locus YAL021C, strain ccr4, hits give low values 0.959 | locus YAL026C, strain drs2, hits give low values 0.97 | locus YAL030W, strain snc1, hits give low values 0.969 | locus YBL061C, strain skt5, hits give low values 0.965 | locus YBR009C, strain hhf1, hits give low values 0.961 | locus YBR021W, strain FUR4, hits give low values 1.01 | locus YBR023C, strain chs3, hits give low values 0.967 | locus YBR171W, strain sec66, hits give low values 0.926 | locus YBR229C, strain ROT2, hits give low values 0.991 | locus YBR231C, strain swc5, hits give low values 0.972 | locus YBR279W, strain paf1, hits give low values 0.992 | locus YCL011C, strain gbp2, hits give low values 0.982 | locus YCL016C, strain dcc1, hits give low values 0.968 | locus YCL029C, strain bik1, hits give low values 0.958 | locus YCL069W, strain vba3, hits give low values 0.963 | locus YCR088W, strain abp1, hits give low values 0.964 | locus YDL005C, strain med2, hits give low values 0.984 | locus YDL035C, strain GPR1, hits give low values 0.981 | locus YDL040C, strain nat1, hits give low values 0.964 | locus YDL074C, strain BRE1, hits give low values 1.03 | locus YDL101C, strain DUN1, hits give low values 0.997 | locus YDL134C, strain PPH21, hits give low values 0.995 | locus YDL192W, strain arf1, hits give low values 0.952 | locus YDR001C, strain nth1, hits give low values 0.95 | locus YDR069C, strain doa4, hits give low values 0.99 | locus YDR101C, strain arx1, hits give low values 1.01 | locus YDR137W, strain rgp1, hits give low values 1 | locus YDR150W, strain NUM1, hits give low values 0.975 | locus YDR159W, strain sac3, hits give low values 0.983 | locus YDR162C, strain NBP2, hits give low values 0.961 | locus YDR195W, strain ref2 0.965 | locus YDR297W, strain sur2, hits give low values 0.973 | locus YDR318W, strain mcm21, hits give low values 0.966 | locus YDR334W, strain swr1, hits give low values 0.963 | locus YDR335W, strain msn5, hits give low values 0.964 | locus YDR388W, hits give low values 0.945 | locus YDR392W, strain spt3, hits give low values 0.905 | locus YDR502C, strain sam2, hits give low values 0.98 | locus YEL003W, strain gim4, hits give low values 0.959 | locus YEL037C, strain rad23, hits give low values 0.961 | locus YEL061C, strain CIN8 (second series), hits give low values 0.951 | locus YEL061C, strain CIN8, hits give low values 0.977 | locus YER015W, strain faa2, hits give low values 0.98 | locus YER016W, strain bim1, hits give low values 0.946 | locus YER110C, hits give low values 0.937 | locus YER111C, strain swi4, hits give low values 0.962 | locus YER155C, strain BEM2 (second series), hits give low values 0.976 | locus YER155C, strain BEM2, hits give low values 0.975 | locus YER167W, strain BCK2, hits give low values 0.985 | locus YFR010W, strain ubp6, hits give low values 1 | locus YGL078C, strain dbp3, hits give low values 0.965 | locus YGL086W, strain mad1, hits give low values 0.999 | locus YGL167C, strain pmr1, hits give low values 0.978 | locus YGL173C, strain kem1, hits give low values 0.984 | locus YGL227W, strain vid30, hits give low values 0.973 | locus YGL240W, strain doc1, hits give low values 0.995 | locus YGL248W, strain PDE1, hits give low values 0.994 | locus YGL253W, strain hxk2, hits give low values 0.957 | locus YGR078C, strain PAC10, hits give low values 0.995 | locus YGR135W, strain pre9, hits give low values 0.929 | locus YGR252W, strain gcn5, hits give low values 0.998 | locus YHR013C, strain ard1, hits give low values 0.98 | locus YHR027C, strain rpn1, hits give low values 0.97 | locus YHR030C, strain SLT2, hits give low values 0.965 and 0.916 | locus YHR079C, strain IRE1 (second series), hits give low values 0.939 | locus YHR079C, strain IRE1, hits give low values 0.93 | locus YHR094C, strain hxt1, hits give low values 0.945 | locus YHR129C, strain ARP1, hits give low values 0.972 | locus YHR142W, strain chs7, hits give low values 0.991 | locus YHR200W, strain rpn10, hits give low values 0.947 | locus YIL066C, strain RNR3, hits give low values 1.01 | locus YIL073C, strain SPO22, hits give low values 0.881 | locus YIL125W, strain kgd1, hits give low values 0.939 | locus YIR030C, strain dcg1, hits give low values 0.928 | locus YJL092W, strain hpr5, hits give low values 0.97 | locus YJL095W, strain BCK1 (second series), hits give low values 0.971 | locus YJL095W, strain BCK1, hits give low values 1.01 and 0.962 | locus YJL115W, strain asf1, hits give low values 0.966 | locus YJL129C, strain trk1, hits give low values 0.924 | locus YJL134W, strain LCB3, hits give low values 0.965 | locus YJL154C, strain vps35, hits give low values 0.939 | locus YJL164C, strain tpk1, hits give low values 0.974 | locus YJL166W, strain qcr8, hits give low values 1 | locus YJL168C, strain set2, hits give low values 0.953 | locus YJL187C, strain SWE1 (second series), hits give low values 1 | locus YJR043C, strain POL32, hits give low values 1.02
active: locus YDL185W, strain tfp1, hits give low values 0.876

Reference: PubChem BioAssay AID1159580 (chemical genetic matrix, 2015)
